molecular target: AgAbp1; experiment: SPOT peptide array binding signal intensity (averaged, normalized) (arbitrary units (background-subtracted, floor 0; scale differs between SH3 domains)); higher = stronger binding of the SH3 domain to the peptide
Method in brief: (§1)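 Binding signal is given in arbitrary units that differ between domains and is the normalized, background-subtracted spot intensity averaged across replicates. Each GST-SH3 fusion from one of four yeast species was made in E. coli BL21(DE3), purified on glutathione Sepharose and incubated at 10 μg/ml overnight at 4°C on cellulose-bound synthetic 15-mer peptides in which cysteines were replaced by serines. Detection used anti-GST antibody, an HRP anti-mouse secondary and luminol, followed by imaging and Genespotter quantification.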

Binder | SPOT peptide array binding signal intensity
TEVPIPRRPPPPQAA | ≤ 0

molecular target: AgBbc1; experiment: as above
Method in brief: as §1

Binder | SPOT peptide array binding signal intensity
TEVPIPRRPPPPQAA | 130

molecular target: AgBem1-D1; experiment: as above
Method in brief: as §1

Binder | SPOT peptide array binding signal intensity
TEVPIPRRPPPPQAA | ≤ 0

molecular target: AgBzz1-D1; experiment: as above
Method in brief: as §1

Binder | SPOT peptide array binding signal intensity
TEVPIPRRPPPPQAA | 8

molecular target: AgBzz1-D2; experiment: as above
Method in brief: as §1

Binder | SPOT peptide array binding signal intensity
TEVPIPRRPPPPQAA | 7.5

molecular target: AgCyk3; experiment: as above
Method in brief: as §1

Binder | SPOT peptide array binding signal intensity
TEVPIPRRPPPPQAA | ≤ 0

molecular target: AgFus1; experiment: as above
Method in brief: as §1

Binder | SPOT peptide array binding signal intensity
TEVPIPRRPPPPQAA | ≤ 0

molecular target: AgHof1; experiment: as above
Method in brief: as §1

Binder | SPOT peptide array binding signal intensity
TEVPIPRRPPPPQAA | ≤ 0

molecular target: AgHse1; experiment: as above
Method in brief: as §1

Binder | SPOT peptide array binding signal intensity
TEVPIPRRPPPPQAA | ≤ 0

molecular target: AgLsb1; experiment: as above
Method in brief: as §1

Binder | SPOT peptide array binding signal intensity
TEVPIPRRPPPPQAA | ≤ 0

molecular target: AgLsb4; experiment: as above
Method in brief: as §1

Binder | SPOT peptide array binding signal intensity
TEVPIPRRPPPPQAA | 23.5

molecular target: AgMyo5; experiment: as above
Method in brief: as §1

Binder | SPOT peptide array binding signal intensity
TEVPIPRRPPPPQAA | 938

molecular target: AgNbp2; experiment: as above
Method in brief: as §1

Binder | SPOT peptide array binding signal intensity
TEVPIPRRPPPPQAA | ≤ 0

molecular target: AgRvs167; experiment: as above
Method in brief: as §1

Binder | SPOT peptide array binding signal intensity
TEVPIPRRPPPPQAA | 2.33

molecular target: AgSho1; experiment: as above
Method in brief: as §1

Binder | SPOT peptide array binding signal intensity
TEVPIPRRPPPPQAA | ≤ 0

molecular target: AgSla1-D1-D2; experiment: as above
Method in brief: as §1

Binder | SPOT peptide array binding signal intensity
TEVPIPRRPPPPQAA | ≤ 0

molecular target: AgSla1-D3; experiment: as above
Method in brief: as §1

Binder | SPOT peptide array binding signal intensity
TEVPIPRRPPPPQAA | 1

molecular target: CaAbp1-D1; experiment: as above
Method in brief: as §1

Binder | SPOT peptide array binding signal intensity
TEVPIPRRPPPPQAA | ≤ 0

molecular target: CaAbp1-D2; experiment: as above
Method in brief: as §1

Binder | SPOT peptide array binding signal intensity
TEVPIPRRPPPPQAA | ≤ 0

molecular target: CaBbc1; experiment: as above
Method in brief: as §1

Binder | SPOT peptide array binding signal intensity
TEVPIPRRPPPPQAA | 768

molecular target: CaBem1-D1; experiment: as above
Method in brief: as §1

Binder | SPOT peptide array binding signal intensity
TEVPIPRRPPPPQAA | ≤ 0

molecular target: CaBzz1-D1; experiment: as above
Method in brief: as §1

Binder | SPOT peptide array binding signal intensity
TEVPIPRRPPPPQAA | 32

molecular target: CaBzz1-D2; experiment: as above
Method in brief: as §1

Binder | SPOT peptide array binding signal intensity
TEVPIPRRPPPPQAA | ≤ 0

molecular target: CaCyk3; experiment: as above
Method in brief: as §1

Binder | SPOT peptide array binding signal intensity
TEVPIPRRPPPPQAA | 20

molecular target: CaFus1; experiment: as above
Method in brief: as §1

Binder | SPOT peptide array binding signal intensity
TEVPIPRRPPPPQAA | ≤ 0

molecular target: CaHof1; experiment: as above
Method in brief: as §1

Binder | SPOT peptide array binding signal intensity
TEVPIPRRPPPPQAA | 1

molecular target: CaHse1; experiment: as above
Method in brief: as §1

Binder | SPOT peptide array binding signal intensity
TEVPIPRRPPPPQAA | ≤ 0

molecular target: CaLsb1; experiment: as above
Method in brief: as §1

Binder | SPOT peptide array binding signal intensity
TEVPIPRRPPPPQAA | 0.5

molecular target: CaLsb4; experiment: as above
Method in brief: as §1

Binder | SPOT peptide array binding signal intensity
TEVPIPRRPPPPQAA | 210

molecular target: CaMyo5; experiment: as above
Method in brief: as §1

Binder | SPOT peptide array binding signal intensity
TEVPIPRRPPPPQAA | 1

molecular target: CaNbp2; experiment: as above
Method in brief: as §1

Binder | SPOT peptide array binding signal intensity
TEVPIPRRPPPPQAA | 204

molecular target: CaRvs167; experiment: as above
Method in brief: as §1

Binder | SPOT peptide array binding signal intensity
TEVPIPRRPPPPQAA | ≤ 0

molecular target: CaRvs167-3; experiment: as above
Method in brief: as §1

Binder | SPOT peptide array binding signal intensity
TEVPIPRRPPPPQAA | 2.75

molecular target: CaSho1; experiment: as above
Method in brief: as §1

Binder | SPOT peptide array binding signal intensity
TEVPIPRRPPPPQAA | ≤ 0

molecular target: CaSla1-D1-D2; experiment: as above
Method in brief: as §1

Binder | SPOT peptide array binding signal intensity
TEVPIPRRPPPPQAA | ≤ 0

molecular target: CaSla1-D3; experiment: as above
Method in brief: as §1

Binder | SPOT peptide array binding signal intensity
TEVPIPRRPPPPQAA | 0.5

molecular target: ScAbp1; experiment: as above
Method in brief: as §1

Binder | SPOT peptide array binding signal intensity
TEVPIPRRPPPPQAA | ≤ 0

molecular target: ScBbc1; experiment: as above
Method in brief: as §1

Binder | SPOT peptide array binding signal intensity
TEVPIPRRPPPPQAA | ≤ 0

molecular target: ScBem1-D1; experiment: as above
Method in brief: as §1

Binder | SPOT peptide array binding signal intensity
TEVPIPRRPPPPQAA | ≤ 0

molecular target: ScBzz1-D1; experiment: as above
Method in brief: as §1

Binder | SPOT peptide array binding signal intensity
TEVPIPRRPPPPQAA | 14

molecular target: ScBzz1-D2; experiment: as above
Method in brief: as §1

Binder | SPOT peptide array binding signal intensity
TEVPIPRRPPPPQAA | 12

molecular target: ScCyk3; experiment: as above
Method in brief: as §1

Binder | SPOT peptide array binding signal intensity
TEVPIPRRPPPPQAA | ≤ 0

molecular target: ScFus1; experiment: as above
Method in brief: as §1

Binder | SPOT peptide array binding signal intensity
TEVPIPRRPPPPQAA | 1

molecular target: ScHof1; experiment: as above
Method in brief: as §1

Binder | SPOT peptide array binding signal intensity
TEVPIPRRPPPPQAA | ≤ 0

molecular target: ScHse1; experiment: as above
Method in brief: as §1

Binder | SPOT peptide array binding signal intensity
TEVPIPRRPPPPQAA | ≤ 0

molecular target: ScLsb1; experiment: as above
Method in brief: as §1

Binder | SPOT peptide array binding signal intensity
TEVPIPRRPPPPQAA | 5

molecular target: ScLsb2; experiment: as above
Method in brief: as §1

Binder | SPOT peptide array binding signal intensity
TEVPIPRRPPPPQAA | ≤ 0

molecular target: ScLsb3; experiment: as above
Method in brief: as §1

Binder | SPOT peptide array binding signal intensity
TEVPIPRRPPPPQAA | 118

molecular target: ScLsb4; experiment: as above
Method in brief: as §1

Binder | SPOT peptide array binding signal intensity
TEVPIPRRPPPPQAA | 2

molecular target: ScMyo3; experiment: as above
Method in brief: as §1

Binder | SPOT peptide array binding signal intensity
TEVPIPRRPPPPQAA | 1370

molecular target: ScMyo5; experiment: as above
Method in brief: as §1

Binder | SPOT peptide array binding signal intensity
TEVPIPRRPPPPQAA | 569

molecular target: ScNbp2; experiment: as above
Method in brief: as §1

Binder | SPOT peptide array binding signal intensity
TEVPIPRRPPPPQAA | 12

molecular target: ScPex13; experiment: as above
Method in brief: as §1

Binder | SPOT peptide array binding signal intensity
TEVPIPRRPPPPQAA | ≤ 0

molecular target: ScRvs167; experiment: as above
Method in brief: as §1

Binder | SPOT peptide array binding signal intensity
TEVPIPRRPPPPQAA | 1.83

molecular target: ScSho1; experiment: as above
Method in brief: as §1

Binder | SPOT peptide array binding signal intensity
TEVPIPRRPPPPQAA | ≤ 0

molecular target: ScSla1-D1-D2; experiment: as above
Method in brief: as §1

Binder | SPOT peptide array binding signal intensity
TEVPIPRRPPPPQAA | ≤ 0

molecular target: ScSla1-D3; experiment: as above
Method in brief: as §1

Binder | SPOT peptide array binding signal intensity
TEVPIPRRPPPPQAA | ≤ 0

molecular target: SpAbp1-D1; experiment: as above
Method in brief: as §1

Binder | SPOT peptide array binding signal intensity
TEVPIPRRPPPPQAA | ≤ 0

molecular target: SpBbc1; experiment: as above
Method in brief: as §1

Binder | SPOT peptide array binding signal intensity
TEVPIPRRPPPPQAA | 1.25

molecular target: SpBzz1-D1; experiment: as above
Method in brief: as §1

Binder | SPOT peptide array binding signal intensity
TEVPIPRRPPPPQAA | 37

molecular target: SpBzz1-D2; experiment: as above
Method in brief: as §1

Binder | SPOT peptide array binding signal intensity
TEVPIPRRPPPPQAA | 0.25

molecular target: SpCyk3; experiment: as above
Method in brief: as §1

Binder | SPOT peptide array binding signal intensity
TEVPIPRRPPPPQAA | ≤ 0

molecular target: SpHof1; experiment: as above
Method in brief: as §1

Binder | SPOT peptide array binding signal intensity
TEVPIPRRPPPPQAA | ≤ 0

molecular target: SpHof1-2; experiment: as above
Method in brief: as §1

Binder | SPOT peptide array binding signal intensity
TEVPIPRRPPPPQAA | ≤ 0

molecular target: SpHof1-3; experiment: as above
Method in brief: as §1

Binder | SPOT peptide array binding signal intensity
TEVPIPRRPPPPQAA | ≤ 0

molecular target: SpHse1; experiment: as above
Method in brief: as §1

Binder | SPOT peptide array binding signal intensity
TEVPIPRRPPPPQAA | 8

molecular target: SpLsb1; experiment: as above
Method in brief: as §1

Binder | SPOT peptide array binding signal intensity
TEVPIPRRPPPPQAA | 1

molecular target: SpLsb4; experiment: as above
Method in brief: as §1

Binder | SPOT peptide array binding signal intensity
TEVPIPRRPPPPQAA | 90.5

molecular target: SpMyo1; experiment: as above
Method in brief: as §1

Binder | SPOT peptide array binding signal intensity
TEVPIPRRPPPPQAA | 1920

molecular target: SpNbp2; experiment: as above
Method in brief: as §1

Binder | SPOT peptide array binding signal intensity
TEVPIPRRPPPPQAA | 1

molecular target: SpPex13; experiment: as above
Method in brief: as §1

Binder | SPOT peptide array binding signal intensity
TEVPIPRRPPPPQAA | ≤ 0

molecular target: SpRvs167; experiment: as above
Method in brief: as §1

Binder | SPOT peptide array binding signal intensity
TEVPIPRRPPPPQAA | ≤ 0

molecular target: SpSla1-D1-D2; experiment: as above
Method in brief: as §1

Binder | SPOT peptide array binding signal intensity
TEVPIPRRPPPPQAA | ≤ 0

molecular target: SpSla1-D3; experiment: as above
Method in brief: as §1

Binder | SPOT peptide array binding signal intensity
TEVPIPRRPPPPQAA | 1
